Experimental data as given in the supplement of paper PMC6555819.

Tests used:
Test in all cases: PBM binding z-score (relative to random genomic background probes); higher = stronger binding; sequences stand for … in GC…GCGATTGACAGCGTAGAATGAAGG
[1] = test system: FXR:RXRa (NR concentration 270 nM, RXRa partner concentration 90 nM)
Method in brief: (§1)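 Random background probes are the reference for binding z-scores. These scores derive from regression-normalized fluorescence on custom Agilent 4×180K protein-binding microarrays incubated 1 h with ligand-free nuclear receptor dimers. Binding was detected with antibodies against each partner (one per run).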

[2] = test system: LXRa:RXRa (NR concentration 270 nM, RXRa partner concentration 90 nM)
Method in brief: as §1

[3] = test system: LXRa homodimer (NR concentration 270 nM)
Method in brief: as §1

[4] = test system: LXRb:RXRa (NR concentration 270 nM, RXRa partner concentration 90 nM)
Method in brief: as §1

[5] = test system: LXRb homodimer (NR concentration 270 nM)
Method in brief: as §1

[6] = test system: PPARa:RXRa (NR concentration 270 nM, RXRa partner concentration 90 nM)
Method in brief: as §1

[7] = test system: PPARg:RXRa (NR concentration 180 nM, RXRa partner concentration 90 nM)
Method in brief: as §1

[8] = test system: PPARg:RXRa 270nM:90nM, anti-RXR (NR concentration 270 nM, RXRa partner concentration 90 nM)
Method in brief: as §1

[9] = test system: PPARg:RXRa 30nM:10nM, anti-RXR (NR concentration 30 nM, RXRa partner concentration 10 nM)
Method in brief: as §1

[10] = test system: PPARg:RXRa 90nM:30nM, anti-RXR (NR concentration 90 nM, RXRa partner concentration 30 nM)
Method in brief: as §1

[11] = test system: PPARg:RXRa DBDmut IVT, anti-RXR (DBD mutation: RXRa K156A/R161A, NR concentration 270 nM, RXRa partner concentration 90 nM)
Method in brief: as §1

[12] = test system: PPARg:RXRa IVT, anti-PPARg (NR concentration 270 nM, RXRa partner concentration 90 nM)
Method in brief: as §1

[13] = test system: PPARg DBDmut:RXRa IVT, anti-PPARg (DBD mutation: PPARg1 K132A/R137A, NR concentration 270 nM, RXRa partner concentration 90 nM)
Method in brief: as §1

[14] = test system: PPARg DBDmut IVT, anti-PPARg (DBD mutation: PPARg1 K132A/R137A, NR concentration 270 nM)
Method in brief: as §1

[15] = test system: PPARg homodimer (NR concentration 180 nM)
Method in brief: as §1

[16] = test system: PXR:RXRa (NR concentration 270 nM, RXRa partner concentration 90 nM)
Method in brief: as §1

[17] = test system: PXR homodimer (NR concentration 270 nM)
Method in brief: as §1

[18] = test system: RARa:RXR (NR concentration 270 nM, RXRa partner concentration 90 nM)
Method in brief: as §1

[19] = test system: RARa homodimer (NR concentration 270 nM)
Method in brief: as §1

[20] = test system: RARb:RXRa (NR concentration 270 nM, RXRa partner concentration 90 nM)
Method in brief: as §1

Row | Sequence | PBM binding z-score [1] | PBM binding z-score [2] | PBM binding z-score [3] | PBM binding z-score [4] | PBM binding z-score [5] | PBM binding z-score [6] | PBM binding z-score [7] | PBM binding z-score [8] | PBM binding z-score [9] | PBM binding z-score [10] | PBM binding z-score [11] | PBM binding z-score [12] | PBM binding z-score [13] | PBM binding z-score [14] | PBM binding z-score [15] | PBM binding z-score [16] | PBM binding z-score [17] | PBM binding z-score [18] | PBM binding z-score [19] | PBM binding z-score [20]
1 | CGAACTAGGTGAAGGACAGTGAATCTCCGCACGC | -0.222 | -0.234 | -0.52 | -0.714 | -1.01 | 2.1 | 3.52 | 3.2 | 0.549 | 2.14 | 7.22 | 6.69 | 0.351 | 1.02 | -0.373 | -0.343 | -0.341 | -0.0643 | -0.232 | 0.792
2 | CGAACTAGGTCATCCACGACAGTGAATACATTGA | 4.92 | 2.48 | 0.634 | 2.23 | 0.18 | 4.92 | 8.03 | 6.61 | 4.01 | 5.93 | 7.98 | 8.15 | 5.88 | 5.31 | 2.72 | 1.59 | 0.311 | 2.59 | 0.664 | 3.87
3 | GATACAGGGTCAGCTAGCGGCCAGAGTATGGAAA | 4.95 | 2.67 | -0.847 | 2.34 | -0.774 | 4.56 | 3.77 | 3.29 | 0.52 | 2.01 | 1.01 | 2.05 | 0.0696 | -0.868 | 1.51 | 2.37 | -0.651 | 3.79 | 0.418 | 3.96
4 | GCAGACAGGTGAAACGCATGTAACTCAGGGTGGC | -0.379 | -0.173 | -0.544 | -0.265 | -1.29 | 0.825 | 0.841 | -0.0772 | -0.653 | -0.344 | 0.516 | 0.404 | -1.74 | -0.927 | -0.716 | -0.307 | -0.659 | -0.0582 | -0.606 | 0.532
5 | ACTAGTTGGTCAGCTGAGGTCTCACACAATTCGG | 0.132 | -0.314 | -0.301 | -0.188 | -0.19 | 0.142 | 0.384 | 0.246 | -0.202 | 0.00207 | 1.19 | 0.901 | 0.251 | 0.203 | 0.325 | 0.286 | -0.249 | 0.165 | 0.106 | 1.05
6 | CCGACTCGGGCAGAAAGGTTACCATACCATCCGG | 0.546 | 0.698 | -0.128 | 0.841 | -0.536 | 1.97 | 1.41 | 2.44 | 0.663 | 1.76 | -0.0361 | 0.238 | -1.52 | -1.19 | 0.529 | 0.674 | -0.293 | 1.33 | -0.25 | 1.74
7 | AGTCAAAGATCACTAGGTAACGTAAGATTCAGCT | -0.239 | 0.0788 | -0.206 | 0.152 | -0.329 | 1.52 | 2.34 | 2.95 | 0.876 | 2.3 | 1.14 | 2.97 | 0.137 | 0.156 | 0.697 | -0.103 | 0.0772 | 0.125 | 0.459 | 0.233
